# Reference: publication PMC4336329 (PLoS ONE, 2015)
# Among all 310,000 compounds or so, about 14,000 (4.5%) showed an effect of 50% or more. The effect is printed as a negative number. The sample holds strong results, similar compounds and a random draw of the others, so the mix is not that of the screen.
# Molecular target: human ether-à-go-go-related gene (hERG) potassium channel (human, UniProt Q12809)
# Experiment: primary screen, population patch clamp on CHO cells stably expressing hERG; higher = less effect of the substance
# 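Also: peak tail current of the secondary pulse compared with the same well before compound.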
# Sequence of human ether-à-go-go-related gene (hERG) potassium channel (Q12809 whole entry, looked up): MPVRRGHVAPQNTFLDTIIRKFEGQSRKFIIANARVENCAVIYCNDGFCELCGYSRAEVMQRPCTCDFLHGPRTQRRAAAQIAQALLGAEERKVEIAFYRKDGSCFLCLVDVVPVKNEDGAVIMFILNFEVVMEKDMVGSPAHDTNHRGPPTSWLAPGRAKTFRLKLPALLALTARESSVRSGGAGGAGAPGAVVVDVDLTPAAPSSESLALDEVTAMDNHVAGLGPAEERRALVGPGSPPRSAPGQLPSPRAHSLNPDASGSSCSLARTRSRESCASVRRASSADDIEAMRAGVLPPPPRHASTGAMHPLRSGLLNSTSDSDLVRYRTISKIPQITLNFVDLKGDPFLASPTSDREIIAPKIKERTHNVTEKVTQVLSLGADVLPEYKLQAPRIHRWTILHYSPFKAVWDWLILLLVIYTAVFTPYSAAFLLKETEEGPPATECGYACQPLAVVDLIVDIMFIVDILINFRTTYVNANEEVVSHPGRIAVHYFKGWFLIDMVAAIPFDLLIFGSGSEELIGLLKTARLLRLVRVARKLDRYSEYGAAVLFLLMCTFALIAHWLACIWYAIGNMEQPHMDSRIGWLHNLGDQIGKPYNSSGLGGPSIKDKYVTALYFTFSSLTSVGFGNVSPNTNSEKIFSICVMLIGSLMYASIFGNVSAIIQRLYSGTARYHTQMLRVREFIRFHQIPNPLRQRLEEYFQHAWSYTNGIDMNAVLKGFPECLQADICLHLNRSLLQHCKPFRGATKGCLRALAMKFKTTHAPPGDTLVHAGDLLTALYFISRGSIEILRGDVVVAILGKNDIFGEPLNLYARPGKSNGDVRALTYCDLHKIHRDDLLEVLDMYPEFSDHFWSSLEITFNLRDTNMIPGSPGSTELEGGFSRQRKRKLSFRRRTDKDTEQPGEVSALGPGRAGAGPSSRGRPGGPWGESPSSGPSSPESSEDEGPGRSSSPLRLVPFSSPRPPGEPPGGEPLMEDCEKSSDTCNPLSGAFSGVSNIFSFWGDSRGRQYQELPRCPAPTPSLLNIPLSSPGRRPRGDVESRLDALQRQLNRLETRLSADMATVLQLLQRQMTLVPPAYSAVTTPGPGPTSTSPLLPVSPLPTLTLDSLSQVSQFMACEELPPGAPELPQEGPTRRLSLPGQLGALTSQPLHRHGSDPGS
row,Structure (SMILES),"hERG current change (%, negative = inhibition) at 10uM [%]"
1,Cc1cc(C)c(C#N)c(N2CCSCC2)n1,4.36
2,Cc1ccc(Sc2ccc(CN3CCCCC3)cc2[N+](=O)[O-])cc1,-27.4
3,COc1ccc(-c2c/c(=N\c3nc(-c4ccccc4)c(C)s3)c3ccccc3o2)cc1O,4.17
4,COC(=O)c1ccc(C)c(NC(=O)CCc2ccc(OC)c(OC)c2)c1,6.37
5,CCC(CC)C(=O)N1CCN(c2ccccc2)CC1,-2.08
6,CCN1CCN(CC(=O)c2ccc(C)cc2)CC1,8.76
7,Cc1ccc(N2C(=O)C(Cl)=C(N3CCOCC3)C2=O)c(C)c1,14.6
8,O=c1c2ccccc2[nH]c(=S)n1CCCn1ccnc1,-0.744
9,CCC1CCCCN1C(=S)NC1CCCCC1 (centres unmarked),17.2
10,CCN1C(=O)[C@H]2[C@@H](c3ccc(C)cc3)N3C(=O)N(c4cccc(F)c4)C(=O)[C@@]3(C)[C@H]2C1=O,3.13
11,CC1(C)Cc2c(cnn2-c2cccc(F)c2)C(NC(=O)CCc2cnccn2)C1 (centres unmarked),-28.4
12,CN(C)[C@@H]1CCC[C@H]1OC(=O)C(c1ccccc1)c1ccccc1,-65.2
13,Cc1cccc(N(CC(=O)N/N=C/c2ccc(OCC(=O)NCc3ccco3)cc2)S(C)(=O)=O)c1C,4.14
14,Cc1cc(C)c2nc(N3CCC(C(=O)N4CCN(c5ncccn5)CC4)CC3)sc2c1,-0.141
15,CCNC(=O)CCn1nc(-c2ccc(Cl)cc2)c2ccccc2c1=O,-29
16,COc1ccc(N2CC(C(=O)Nc3ccc4c(c3)OCCO4)CC2=O)cc1 (centres unmarked),4.94
17,O=C(NCCN1CCN(S(=O)(=O)c2ccc(F)cc2)CC1)C(=O)NCc1ccccc1,0.451
18,O=C(c1ccc([N+](=O)[O-])cc1)N1CCSC1c1cccc(Cl)c1 (centres unmarked),-69.3
19,Cc1ccccc1CN1C[C@@H]2C[C@@H](c3ccc4nsnc4c3)N3CCC[C@@]23C1=O,-18.1
20,COc1ccc(N=CC2=C(Nc3ccc(OC)cc3)c3c(C)nn(-c4ccccn4)c3CC2)cc1,-16.4
21,CC(=O)c1c(C)[nH]c(C(=O)OCC(=O)Nc2cc(C(F)(F)F)ccc2N2CCOCC2)c1C,-56.1
22,Cn1cc(CN2CCC(C(O)c3cccs3)CC2)c(-c2cccc(Cl)c2)n1 (centres unmarked),-57

row,Structure (SMILES),"hERG current change (%, negative = inhibition) at 10uM [%]"
1,Cc1ccsc1C(=O)C1CCCN(Cc2cccc(-n3cccn3)c2)C1 (centres unmarked),-65.4
2,COc1ccc(NC(=O)CSc2nnc3ccc(-c4ccncc4)nn23)cc1,-30.9
3,CCOC(=O)/C(C)=N/NC(=O)c1cccc([N+](=O)[O-])c1,7.04
4,COc1cccc(NC(=S)C(C#N)=C2N(C)c3ccccc3N2C)c1,4.88
5,CN(C(=O)CSc1nnnn1-c1ccc(O)cc1)C1CCS(=O)(=O)C1 (centres unmarked),14.8
6,CCc1ccccc1OCCCCN1CCCC1.O=C(O)C(=O)O,-40
7,CC(C)C(=O)N1CCN(c2ccccc2NC(=O)c2ccc([N+](=O)[O-])o2)CC1,-63
8,CCOc1ccc(NC(=O)CN(C)C(=O)c2ccc(N3CCCC3)c([N+](=O)[O-])c2)cc1OCC,-49.1
9,CCCCCCCNC(=O)C1(CC2CC(c3ccc(Cl)cc3)=NO2)CCN(C(=O)Cc2ccc(F)cc2)CC1 (centres unmarked),-11
10,Cc1cccc(NS(=O)(=O)c2cc3c4c(c2)CCC(=O)N4CCC3)c1,-21.6
11,CCC1(Cc2ccccc2)NC(=O)c2ccccc2O1 (centres unmarked),2.36
12,CCC(CC)NC(=O)c1nn(Cc2ccccc2)c(=O)c2ccccc12,10.9
13,COc1cccc(CNc2nc3nc(C)c(Cl)c(C)n3n2)c1,-57.9
14,CN1CCN(c2ccc(NC(=O)c3ccc4c(c3)OCCO4)cc2Cl)CC1,-81.2
15,COc1cc(/C=N/N=C(N)N)ccc1OCc1ccc(Cl)cc1,-50.5
16,CCCCN(CC)CCNC(=O)c1cn(-c2ccc(Cl)cc2)c(=O)c2ccccc12,-77.7
17,Cc1ccc(O)c(C(CC(=O)N2CCCC2)c2ccccc2)c1 (centres unmarked),-18.9
18,COc1ccc(OC)c(C(=O)N2CCC(CCC(=O)NC3CC3)CC2)c1,13.1
19,O=C1c2ccccc2C(=O)N1CCCCN(C(=O)c1ccco1)c1ccc(Cl)cc1,-55.7
20,CN1CCN(CCCN2c3ccccc3Sc3ccc(S(=O)(=O)N(C)C)cc32)CC1.CS(=O)(=O)O,-57.4
21,COCCCn1c(SCC(=O)NC2CCCC2)nnc1-c1ccco1,9.39
22,COc1ccc([C@H]2CC(=O)C=C(c3cccc(C(C)C)c3)C2)cc1,-2.79

row,Structure (SMILES),"hERG current change (%, negative = inhibition) at 10uM [%]"
1,O=C1CCC(C(=O)OCC(=O)c2c[nH]c3ccccc23)=NN1,1.19
2,O=C(COC(=O)c1cc([N+](=O)[O-])ccc1N1CCOCC1)Nc1ccc(Cl)cn1,-61.5
3,Cn1[nH]c(-c2ccccc2)c(/C=N/O)c1=O,-15.1
4,O=C(O)COc1nsnc1N1CCOCC1,10.4
5,O=C(COC(=O)c1ccc(O)cc1)Nc1cc(C(F)(F)F)ccc1N1CCOCC1,-25
6,CN(C)CCCN(C(=O)c1ccc2c(c1)CCCC2)c1nc2ccc(Cl)cc2s1.Cl,-43.8
7,C#CCOCCOCCOCCNc1nc(N2CCN(C(=O)CCCCCCCCCCNC(=O)[C@@H](CCC(=O)O)n3cc(CCCCCN)nn3)CC2)nc(N2CCN(C(=O)CCCCCCCCCCNC(=O)[C@H](CO)n3cc(CCCSC)nn3)CC2)n1,11.9
8,COCCNC(=O)CSc1nc2cc(OC)c(OC)cc2c(=O)n1Cc1ccco1,-61.2
9,Nc1ccc(C(=O)OCC(=O)N2CCc3ccccc3C2)cc1[N+](=O)[O-],-21.1
10,COc1cccc(OCCn2cccc2/C=C2/C(=N)N3OC(C)=CC3=NC2=O)c1,-23.5
11,Cn1c(=O)cc(SCC(=O)N2CCC3(CC2)OCCO3)c2ccccc21,-1.64
12,CN(C)C(=O)CSc1ccc(S(=O)(=O)N2CCOCC2)cn1,10.6
13,COC(=O)N/N=C/c1c[nH]c2ccccc12,14.5
14,Cc1ccc(C(=O)NC(C)c2ccccc2)cc1S(=O)(=O)N1CCOCC1 (centres unmarked),-1.39
15,O=C(c1ccccn1)N(Cc1ccco1)C1(C(=O)NC2CCCCC2)CCCCC1,10.9
16,Cc1ccc(S(=O)(=O)N2CCN(CCNC(=O)C(=O)NCc3ccccc3)CC2)cc1,5.65
17,O=c1[nH]c(CN2CCN(S(=O)(=O)c3ccc4ccccc4c3)CC2)nc2ccccc12,2.03
18,Cn1c2ccccc2c2cc(/C=C(\NC(=O)c3ccccc3)C(=O)O)ccc21,9.22
19,Cc1ccc(C)c(S(=O)(=O)N2CCN(CC(=O)Nc3sccc3C#N)CC2)c1,-57.7
20,Cc1nn(C)c(C(=O)N/N=C/c2ccccn2)c1[N+](=O)[O-],21.3
21,CC(C)(C)c1csc(NC(=O)c2ccccc2O)n1,-0.0514
22,Fc1ccc(N2N=C(c3cccs3)CC2c2ccccc2)cc1 (centres unmarked),8.89

row,Structure (SMILES),"hERG current change (%, negative = inhibition) at 10uM [%]"
1,CCN1CCN(C(c2cccs2)C(C)NC(=O)CC(C)C)CC1 (centres unmarked),-6.37
2,Cc1ccc(C(=O)NCC(=O)OCCCn2c(=O)[nH]c3ccccc32)cc1,-14.8
3,CN(C)C(=O)c1nc2ccc(Cl)cn2c1CN1CCCC(OCc2ccccc2)C1 (centres unmarked),-36.2
4,Cc1ccccc1Nc1nc(N)nc(CCl)n1,10.5
5,Cc1ccc(SCC(=O)N2CCC(C(N)=O)CC2)cc1,13.2
6,Cc1ccc(CN2CCN(/N=C/c3ccc(O)c(O)c3)CC2)cc1,-21.7
7,COCC1CCN(Cc2cn(C)nc2-c2cccc(Cl)c2)C1 (centres unmarked),-2.21
8,CC(C(=O)NCCN1CCOCC1)c1ccc([N+](=O)[O-])cc1 (centres unmarked),16.7
9,COc1ccccc1NC(=S)N1CCN(Cc2ccc3c(c2)OCO3)CC1,-1.31
10,FC(F)(F)c1cccc(Cc2noc(CN3CCSCC3)n2)c1,0.814
11,O=C(COc1ccc(Cl)cc1)NCc1ccccc1,-10.4
12,Cc1nnc(SCC(=O)NCc2ccccc2)[nH]c1=O,-7.09
13,Cc1cccc(NS(=O)(=O)c2csc(C(N)=O)c2)c1,8.92
14,CCOC(=O)c1cc2c(ccn2-c2ccc(F)cc2)n1CC(=O)N1CCN(C(=O)c2ccco2)CC1,-26.1
15,N#CCCN(Cc1cccnc1)C(=O)Nc1ccc(Cl)c(Cl)c1,-26
16,COc1ccc(C(=O)NC2CCN(C(=S)NCc3ccco3)CC2)cc1,-29.6
17,C=CCOc1ccccc1/C=c1\sc2nc(-c3oc4ccccc4c3C)nn2c1=O,-8.15
18,CCc1ccc(S(=O)(=O)NCCc2cn3cccc(C)c3n2)s1,-16.2
19,N#Cc1cccc(Nc2c3c(nc4ccccc24)CCC3)c1,-72.2
20,COc1cccc(C(=O)COC(=O)COc2c(C)cc(C)cc2C)c1,1.18
